Rows were chosen to be rich in hits. Some 9.8% of all compounds tested hit in one or more screens of this group.
CBFb-RUNX1 inh: inhibitors of human CBF-beta and RUNX1 interaction; Q01196+Q13951; AlphaScreen CBFb-His/RUNX1-biotin binding, biochemical; Potency, µM (highest dose often 59.8 µM), hits mostly inhibitors; 230,000 tested, under 10 active; AID 1477
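Interaction loss through any mechanism counts as activity. Pre-formed complex of His-CBF-beta and biotin-RUNX1 (30 nM apiece) is incubated with compound 15 min, then with 50 ng nickel and 50 ng streptavidin beads for 90 min before AlphaScreen detection.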
ALDH1A1 inh: inhibitors of human aldehyde dehydrogenase 1A1. Purified ALDH1A1, NADH fluorescence, propionaldehyde substrate. P00352. Potency, µM (top dose mostly 75.3 µM), actives largely listed as inhibitors. actives 7.3% (n = 220,000); active = well fitted inhibition curve with a large enough effect, not every such curve was filed as active; inconclusive = small, poorly fitted or top-dose-only effect, or another doubt; inactive = no such curve, though single readings can be large or run the other way
Target sequence (P00352 whole entry, looked up): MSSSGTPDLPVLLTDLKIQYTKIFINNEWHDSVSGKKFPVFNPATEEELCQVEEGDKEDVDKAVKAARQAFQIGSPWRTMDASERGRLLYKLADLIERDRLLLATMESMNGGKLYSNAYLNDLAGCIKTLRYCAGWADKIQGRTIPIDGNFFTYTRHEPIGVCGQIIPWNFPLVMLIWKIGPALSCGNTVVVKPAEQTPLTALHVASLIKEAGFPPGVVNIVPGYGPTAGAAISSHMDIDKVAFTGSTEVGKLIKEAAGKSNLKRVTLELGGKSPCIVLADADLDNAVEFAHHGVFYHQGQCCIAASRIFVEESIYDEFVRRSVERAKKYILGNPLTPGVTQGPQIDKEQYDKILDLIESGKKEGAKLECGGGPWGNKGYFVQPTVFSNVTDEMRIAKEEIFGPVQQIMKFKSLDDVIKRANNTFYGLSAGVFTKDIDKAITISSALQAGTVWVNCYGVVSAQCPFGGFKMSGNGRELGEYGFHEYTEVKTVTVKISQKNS
HttQ103 aggreg: mutant huntingtin aggregation inhibition. PC12 HttQ103-GFP aggregates, Acumen cytometry, 40 h. actives 1.1% (n = 220,000). Potency, µM (doses to about 46.1 µM), hits mostly inhibitors. AID 1688; also: nearly all actives have a fitted effect of over 60% in size
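Aggregate formation scored by laser-scanning cytometer (488 excitation, 500–530 emission) in lysed PC12 cells expressing Q103-GFP after 100 nM tebufenozide induction; library tested in dose series, with ATPLite reagent added in the multiplex.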
HPGD inh: inhibitors of human 15-hydroxyprostaglandin dehydrogenase (HPGD). purified HPGD, NADH fluorescence kinetic, PGE2 substrate. Potency, µM, actives largely listed as inhibitors. actives 4.3% (n = 150,000). AID 894; active = well fitted inhibition curve with a large enough effect, not every such curve was filed as active; inconclusive = small, poorly fitted or top-dose-only effect, or another doubt; inactive = no such curve, though single readings can be large or run the other way
Target sequence (P15428 whole entry, looked up): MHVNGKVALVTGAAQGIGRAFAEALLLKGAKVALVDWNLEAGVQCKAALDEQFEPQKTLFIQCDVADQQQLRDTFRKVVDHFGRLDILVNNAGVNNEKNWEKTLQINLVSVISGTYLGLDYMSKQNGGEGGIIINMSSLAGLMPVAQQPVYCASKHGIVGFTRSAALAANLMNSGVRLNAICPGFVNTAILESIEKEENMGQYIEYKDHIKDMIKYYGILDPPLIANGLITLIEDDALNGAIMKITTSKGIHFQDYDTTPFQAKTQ
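20 nM HPGD preincubated 15 min at room temperature with compound in 50 mM Tris-HCl pH 8, 0.01% Tween 20. Started with 1 mM NAD+ and 30 uM prostaglandin E2; NADH fluorescence (360/450 nm) read 5 times over 30-s intervals, last minus first.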
HTT cytoprotect: protects HTT-Q103 PC12 cells, measured by ATP | actives 0.14% (n = 230,000) | Potency, µM (top dose mostly 56.4 µM), hits mostly activators | PC12 HTT-Q103 induced, cytoprotection, ATP luminescence, 40 h; also: nearly all actives have a fitted effect of over 45% in size
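ATP quantification (ATPlite) reports survival of PC12 cells in which tebufenozide, 100 nM final, switches on Htt exon 1 with 103 glutamines linked to GFP; compounds are titrated.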
KDM4E inh: JMJD2E (human) inhibition | actives 1.6% (n = 230,000) | B2RXH2 | Potency, µM (doses to about 57.1 µM), most hits filed as inhibitors | JMJD2E catalytic domain, FDH-coupled NADH fluorescence (FDH is formaldehyde dehydrogenase) | AID 2147; active = well fitted inhibition curve with a large enough effect, not every such curve was filed as active; inconclusive = small, poorly fitted or top-dose-only effect, or another doubt; inactive = no such curve, though single readings can be large or run the other way; also: nearly all actives have a fitted effect of over 50% in size
Of the large screens only hits and unclear results are named; the others gave an inactive call; ! = not active in a repeat. Unless noted, calls follow the shape of the dose curve; as a rule, active = well fitted curve in the direction sought with a large enough effect; inconclusive = small, poorly fitted or top-dose-only effect, or another doubt; inactive = no such curve, though single readings can be large; an effect the other way counts as inactive or inconclusive.

Nc1ccc(C(=O)O)c(O)c1	KDM4E inh 7.1µM!
CCCCN(C)C(=O)c1nc2ccccn2c1CN1CCN(C(=O)c2cccs2)CC1	ALDH1A1 inh 6.3µM (no result: HPGD inh)
CCOc1nc(S(=O)(=O)c2ccc(C)cc2)c(Cl)s1	none
Cn1c(Cc2ccccc2)nnc1SCC(=O)c1ccc(Br)s1	ALDH1A1 inh 14µM, HPGD inh 28µM
CC(C)CNC(=O)CC(=O)N/N=C/c1ccc(Br)cc1	ALDH1A1 inh 0.89µM, HttQ103 aggreg inconclusive, HPGD inh 16µM
CN=c1scc(C)n1/N=C/c1cc(Br)c(O)c(OC)c1	ALDH1A1 inh inconclusive (no result: HPGD inh)
Nn1c(Cc2cccc3ccccc23)nnc1SCc1ccccc1	HPGD inh 13µM
COc1ccc(Oc2ncc3nc(C)c(=O)n(Cc4cccc(OC)c4)c3n2)cc1	ALDH1A1 inh inconclusive (no result: CBFb-RUNX1 inh, HttQ103 aggreg, HPGD inh, KDM4E inh)
CC(C)(CN1CCc2ccccc2C1)NS(=O)(=O)c1ccc(Cl)cc1	none (no result: ALDH1A1 inh, HPGD inh)
O=C(CNC(=O)c1ccco1)N/N=C/c1ccccc1[N+](=O)[O-]	ALDH1A1 inh inconclusive (no result: HPGD inh)
CCc1nnc(NS(=O)(=O)c2ccc(N/C=C/C(=O)c3ccc(C)cc3)cc2)s1	ALDH1A1 inh inconclusive, HPGD inh 17.8µM, KDM4E inh inconclusive
O=C(Nc1ccccc1)Oc1ccc[nH]c1=O	KDM4E inh 22µM (no result: ALDH1A1 inh, HPGD inh)
Cc1ccccc1NC(=O)CSc1n[nH]c(-c2ccco2)n1	none (no result: HPGD inh)
Cc1noc(C)c1C(=O)N1CCC2(CCCN(C(=O)Nc3ccccc3)C2)CC1	none (no result: CBFb-RUNX1 inh, HttQ103 aggreg, KDM4E inh)
O=C(COc1ccc([N+](=O)[O-])cc1)NCCC1=CCCCC1	ALDH1A1 inh 10µM
CC(=C\c1ccco1)/C=C1/SC(=S)N(CC(=O)O)C1=O	none (no result: ALDH1A1 inh, HPGD inh)
Cc1ccc(C(=O)NCc2ccccc2)cc1Br	ALDH1A1 inh inconclusive, HPGD inh 25µM
O=[N+]([O-])c1ccc(/C=N/n2c(-c3cccnc3)n[nH]c2=S)cc1	ALDH1A1 inh 2.8µM (no result: HPGD inh)
COc1cccc(C(=O)CN2CCN(S(=O)(=O)c3cccc([N+](=O)[O-])c3)CC2)c1	ALDH1A1 inh 18µM, KDM4E inh inconclusive
CCOc1ccc(NC2=NCC(=O)N2CCc2ccccc2)cc1	ALDH1A1 inh 25.1µM
COc1ccc(N2CCCn3c2nc2c3c(=O)n(Cc3ccccc3F)c(=O)n2C)c(OC)c1	ALDH1A1 inh 11µM, HPGD inh inconclusive
CN(C)c1ccc(C=Nc2cnn(C)c2C(N)=O)cc1	ALDH1A1 inh 3.55µM
COC(=O)c1ccc(C(=O)OC)c(=O)[nH]1	KDM4E inh inconclusive (no result: ALDH1A1 inh, HPGD inh)
Cc1cc(C(=O)NC(Cc2ccccc2)C(=O)O)c(C)o1 (stereo not given)	none (no result: ALDH1A1 inh, HPGD inh)
CS(=O)Cc1cc(Sc2ccccc2)nc(-c2ccncc2)n1 (stereo not given)	ALDH1A1 inh 8.9µM (no result: HPGD inh)
N#CCCN(C(=O)COc1ccc(F)cc1Br)c1ccccc1F	ALDH1A1 inh 17.8µM (no result: HPGD inh)
OC[C@@H](O)[C@@H](O)[C@@H](O)[C@@H](O)c1nc2ccc(Cl)cc2[nH]1	none (no result: CBFb-RUNX1 inh, HttQ103 aggreg, KDM4E inh)
O=c1nc2ccccc2c2n1CC(CN1CCN(C(c3ccccc3)c3ccccc3)CC1)N2 (stereo not given)	none (no result: HPGD inh)
Cc1csc(N/N=C/c2ccc(O)c([N+](=O)[O-])c2)n1	CBFb-RUNX1 inh inconclusive, ALDH1A1 inh inconclusive, HPGD inh inconclusive (no result: HttQ103 aggreg)
COc1ccc(C)cc1NC(=O)CNC(C)C(=O)Nc1cc(Cl)ccc1Cl (stereo not given)	ALDH1A1 inh inconclusive (no result: HPGD inh)
CCC(=C(CC)c1ccc(O)cc1)c1ccc(O)cc1	none (no result: HttQ103 aggreg)
CCOC(=O)C1=NN(c2ccccc2)C(=O)/C1=C\c1ccc(N(C)C)cc1	ALDH1A1 inh 1.6µM, HPGD inh 13µM
Cc1cccc(C2c3[nH]c4ccccc4c3CCN2C(=O)c2nn(C)c(=O)c3ccccc23)n1 (stereo not given)	none (no result: HPGD inh)
CC(=O)C1=C(O)C(=O)N(C)C1c1ccccc1[N+](=O)[O-] (stereo not given)	KDM4E inh inconclusive (no result: ALDH1A1 inh, HPGD inh)
CCCN1C(=O)SC(CC(=O)Nc2ccc(Br)cc2)C1=O (stereo not given)	ALDH1A1 inh inconclusive
COc1ccc(/C=C2\NC(=S)N(CC3CCCO3)C2=O)c(OC)c1 (stereo not given)	ALDH1A1 inh 1.3µM
O=C(NCc1cccs1)c1csc2c1CCCCC2	ALDH1A1 inh inconclusive, HPGD inh 22µM
CSc1nc2sc3c(c2c2nncn12)CCC3	ALDH1A1 inh 7.9µM
CS(=O)(=O)c1cc([N+](=O)[O-])c(Sc2nc3ccccc3[nH]2)c([N+](=O)[O-])c1	ALDH1A1 inh 8.91µM, HttQ103 aggreg inconclusive, HPGD inh 3.55µM
COc1cc(C)c(Br)cc1S(=O)(=O)NCc1ccncc1	none (no result: HPGD inh)
CCCc1c(C(=O)Nc2cc(C)on2)cnn1-c1ccccc1	ALDH1A1 inh 18µM (no result: HPGD inh)
CCOC(=O)c1nc(-c2ccc(OC)c(OC)c2)no1	HttQ103 aggreg 0.63µM (no result: HPGD inh)
O=C(CNc1ccc(F)cc1)c1ccccc1	ALDH1A1 inh 13µM (no result: HPGD inh)
Cc1ccc(C2CCN(C(=O)Nc3ccccc3)C2)cc1 (stereo not given)	none
CC1=C(C(N)=O)C(c2ccc(C)o2)C(C(N)=O)=C(C)N1	ALDH1A1 inh 40µM
CC(=O)c1ccccc1OCCOc1ncnc2sccc12	CBFb-RUNX1 inh inconclusive, HttQ103 aggreg inconclusive (no result: HPGD inh)
COc1cccc(Nc2cc(C)nc3nc(C)nn23)c1	none
CC1CCN(C(=O)CSc2nnc(CN3CCOCC3)n2-c2ccccc2)CC1	ALDH1A1 inh 1.3µM
CC(C)OC(=O)c1cn(-c2ccccc2)nc1-c1ccco1	ALDH1A1 inh 11µM, HttQ103 aggreg inconclusive, KDM4E inh inconclusive
CC1=CC2=NC(=O)/C(=C\c3cc(C)n(-c4cccc(Cl)c4)c3C)C(=N)N2O1	HPGD inh inconclusive, KDM4E inh 28µM
Cc1cc(C(=O)N2CCN(c3ncccn3)CC2)cs1	none
N/C(CC(=O)Nc1ccc(F)cc1)=N\O	none (no result: HPGD inh)
O=C(N/N=C/c1cccnc1)C(O)c1ccccc1 (stereo not given)	none
CCN(CC)C(=O)Cn1cnc([N+](=O)[O-])n1	none
COc1cc(/C=C2/NC(=O)NC2=O)cc(Br)c1OCc1ccc(C(=O)O)cc1	ALDH1A1 inh inconclusive (no result: HPGD inh)
